Screening results from PubChem.
Rows were chosen to be rich in hits. Some 3.2% of all compounds tested hit in one or more screens of this group.
GDH-TPI inh: GDH-TPI coupling enzyme inhibitors, primary screen, artefact control for M. tuberculosis FBA inhibitor project, biochemical, absorbance, full deck; GDH-TPI coupled enzyme counterscreen, NADH absorbance; inhibition, % at 4.8 µM; 360,000 compounds, 1.2% hits; AID 588335, 2011; in the data active = inhibition above about 30%;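 also: 0% = DMSO wells and 100% = wells lacking the enzyme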
Y pestis TopoI: Yersinia pestis topoisomerase I inhibitors, primary screen, biochemical, cleavage product accumulation, plate reader, single point. DNA topoisomerase I (Yersinia pestis CO92). Y. pestis Topo-I cleavage product accumulation. activity, % at 10 µM. 360,000 compounds, 0.064% hits. AID 504884, 2011; in the data active = activity above about 50%, passing the limit was not always enough
TcdB inh: TcdB glycohydrolase inhibitors, primary screen, biochemical, single point, plate reader | 350,000 compounds, 0.24% hits | Toxin B (Clostridioides difficile), P18177 | inhibition, % at 9.99 µM | AID 652162, 2013 | TcdB glycohydrolase enzymatic assay; in the data active = inhibition above about 10%
FBA Mtb inh: Mtb FBA enzyme inhibitors, primary screen, biochemical, fluorescence, strain H37Rv; Fructose-bisphosphate aldolase (Mycobacterium tuberculosis (strain ATCC 25618 / H37Rv)), …; purified M. tuberculosis FBA, fluorescence read-out; inhibition, % at 1 µM; 360,000 compounds, 2.3% hits; AID 588726, 2011; in the data active = inhibition above about 27%;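 also: 0% = vehicle and 100% = reference inhibitor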
Target sequence (P9WQA3 whole entry, looked up): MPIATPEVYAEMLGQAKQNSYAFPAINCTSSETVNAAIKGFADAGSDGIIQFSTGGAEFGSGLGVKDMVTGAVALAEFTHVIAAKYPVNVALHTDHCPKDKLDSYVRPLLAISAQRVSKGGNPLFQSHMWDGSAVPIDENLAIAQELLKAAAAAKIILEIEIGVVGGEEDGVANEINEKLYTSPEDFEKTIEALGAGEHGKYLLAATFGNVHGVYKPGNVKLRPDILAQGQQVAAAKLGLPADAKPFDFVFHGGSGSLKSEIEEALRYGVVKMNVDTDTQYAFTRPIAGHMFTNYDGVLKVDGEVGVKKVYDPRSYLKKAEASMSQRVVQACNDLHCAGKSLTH
PrPC TRFRET: inhibitors of human cell surface prion protein PrPC, primary screen, cell-based, TR-FRET; Major prion protein (Homo sapiens), P04156; AID 720596, 2013; 370,000 compounds, 0.43% hits; inhibition, % at 13.8 µM; TR-FRET read-out; in the data active = inhibition above about 24%; also: 0% = median of the test wells and 100% = reference compound wells
Active calls of the source: *; x = not tested or not shown; + = active, no number.

SMILES | GDH-TPI inh | Y pestis TopoI | TcdB inh | FBA Mtb inh | PrPC TRFRET
CCc1noc(C)c1C(=O)N1CCN(S(=O)(=O)c2ccc(C(C)C)cc2)CC1 | 7 | 13 | 2 | -1 | -6
CCN(CC)c1ccc(Nc2cc3n(c(=O)n2)CCc2cc(OC)c(OC)cc2-3)cc1 | 38* | 2 | 1 | 1 | 0
O=C(Nc1ccc(F)cc1)Nc1ccc2c(c1)[C@H]1C[C@H](CC(=O)N3CCOCC3)O[C@H](CO)[C@H]1O2 | x | x | -1 | x | x
CO[C@H]1CN(C)C(=O)c2ccc(NC(=O)c3ccccc3)cc2OC[C@H](C)N(CC2CC2)C[C@@H]1C | x | x | 0 | x | x
CCCNC(=O)N(C)C[C@H]1Oc2cc(C#Cc3ccccn3)ccc2S(=O)(=O)N([C@@H](C)CO)C[C@@H]1C | x | x | 0 | x | x
CC(=O)Nc1ccccc1-c1cccc2nccn12 | 6 | -1 | 0 | 125* | 5
Cc1ccc(C)c(C(=O)OCC(=O)NC(=O)NCc2ccccc2)c1 | 3 | 29 | 1 | 0 | -1
O=C(/C=C/c1cccc([N+](=O)[O-])c1)N1CCOCC1 | 4 | 2 | x | -3 | -15
Cn1c(=O)c2c(nc(NCc3ccc4c(c3)OCO4)n2C)n(C)c1=O | 3 | 3 | x | 0 | -3
CCn1c(C)nc2cc(C(=O)N/N=C/c3ccc(O)cc3)ccc21 | 14 | 0 | 14* | 0 | -9
O=C(/C=C/c1ccc(F)cc1)Nc1ccc2[nH]c(=O)[nH]c2c1 | 42* | -4 | 0 | 2 | 0
Cc1cc(C)c(OCCCNCc2ccccc2)c(Br)c1 | 20 | 14 | -1 | -1 | -10
Cc1ccc(C)c(CSc2nnc([C@@H](N)C(C)C)o2)c1 | 14 | 90* | x | -1 | 3
O=C(c1cc(Br)c(Br)s1)N1CCN(C/C=C/c2ccccc2)CC1 | 5 | 58* | x | 1 | 2
CCC1NC(C(=O)O)Cc2c1[nH]c1ccccc21 (stereo unspecified) | 11 | 0 | 0 | 47* | -5
O=C(NN=Cc1ccc(N(CCCl)CCCl)cc1Cl)c1cccnc1 | 72* | 0 | 0 | 8 | 1
O=C(CCC(=O)N1CCSc2ccccc21)NCc1cccc(Br)c1 | 1 | 26 | 2 | -3 | -4
COc1ccc(NC(=O)N(C)C[C@H]2Oc3ccc(NC(=O)Nc4ccc5c(c4)OCO5)cc3C(=O)N([C@@H](C)CO)C[C@H]2C)cc1 | x | x | 0 | x | x
Cc1ccccc1C(=O)N/C(=C/c1ccc(-c2cccnc2Cl)o1)C(=O)NCCCN1CCN(C)CC1 | 39* | -13 | x | 4 | -4
CC(C)CC#Cc1ccc2c(c1)O[C@@H](CN(C)S(=O)(=O)c1cccc(F)c1)[C@H](C)CN([C@@H](C)CO)S2(=O)=O | x | x | -1 | x | x
COc1ccccc1-c1cnc2c(c1)C(=O)N([C@H](C)CO)C[C@H](C)[C@H](CN(C)C(C)=O)O2 | x | x | 1 | x | x
N=c1c(C(=O)NC2CCCCC2)cc2c(=O)n3ccccc3nc2n1CC1CCCO1 (stereo unspecified) | 6 | -1 | 1 | + | -53
COc1cccc(NC(=O)CN(C)C(=O)c2cccc(NS(=O)(=O)c3ccc(Br)cc3)c2)c1 | -13 | 12 | 1 | -1 | -4
COc1cc(C(C#N)N2CCOCC2)ccc1O (stereo unspecified) | 37* | -6 | x | 4 | -9
COc1ccc2cc(S(=O)(=O)c3ccccc3)c(=O)oc2c1 | 36* | -5 | 1 | + | -9
SMILES | GDH-TPI inh | Y pestis TopoI | TcdB inh | FBA Mtb inh | PrPC TRFRET
CN1C(=O)c2cc(NC(=O)Cc3cccs3)ccc2OC[C@H]2O[C@H](CC(=O)NCCCN3CCOCC3)CC[C@H]21 | x | x | -1 | x | x
COc1cc(/C=C/c2ccc3cccc([N+](=O)[O-])c3n2)ccc1OCC(=O)O | 45* | 5 | 0 | -3 | -39
C[C@@H]1CN([C@H](C)CO)S(=O)(=O)c2ccc(C#CC3CC3)cc2O[C@@H]1CN(C)C(=O)c1ccccn1 | x | x | 0 | x | x
COc1ccccc1CCn1c(N)c(C#N)c2nc3ccccc3nc21 | 27 | 22 | x | + | -9
Clc1cccc(-c2ccnc3nc(-n4cccc4)nn23)c1 | 6 | 11 | x | 11 | -6
O=C(NC1CCCC1)c1cc(COc2ccc3ncccc3c2)on1 | 1 | -6 | x | 8 | x
COc1ccc(-c2nc3c(n2O)CCc2c-3no[n+]2[O-])cc1 | 41* | 0 | 1 | -3 | -4
CN(C)CCCOC(=O)c1sc2ccccc2c1Cl | 1 | 0 | 2 | 5 | 10
NCC[C@@H]1CC[C@H](NC(=O)NC2CCCCC2)[C@H](CO)O1 | x | x | 1 | x | x
COC(=O)CSC1=C(C#N)C(=O)NC(c2ccccc2)S1 (stereo unspecified) | 41* | 0 | x | -7 | -2
COC(=O)Cc1c(C)c2ccc(O)c(CN3CCCC(C)C3)c2oc1=O (stereo unspecified) | 10 | -3 | x | x | 9
CN1CCN(C(=O)C[C@@H]2C=C[C@@H](NC(=O)Cc3ccccn3)[C@H](CO)O2)CC1 | x | x | -1 | x | x
COc1ccccc1C#Cc1ccc([C@H]2[C@@H](CO)N(C(=O)C3CCCCC3)[C@H]2C#N)cc1 | x | x | 1 | x | x
COc1cc(-c2cc(-c3ccc(N)cc3)[nH]c(=O)c2C#N)cc(OC)c1OC | 23 | -8 | 1 | 3 | -12
C[C@H]1CN([C@@H](C)CO)C(=O)Cc2cc(NC(=O)Nc3ccc4c(c3)OCO4)ccc2O[C@@H]1CN(C)Cc1ccc(Cl)c(Cl)c1 | x | x | -2 | x | x
CSC1SCC2C(=O)N(C)C(C(C)C)C(=O)OCC(NC(=O)c3cnc4ccccc4n3)C(=O)NC(C)C(=O)N(C)C1C(=O)N(C)C(C(C)C)C(=O)OCC(NC(=O)c1cnc3ccccc3n1)C(=O)NC(C)C(=O)N2C (stereo unspecified) | 14 | 2 | 1 | 1 | 26*
O=C(N/N=C/c1cccs1)/C(=C/c1ccccc1)NC(=O)c1ccccc1 | 42* | 0 | x | 0 | -3
Cc1ccc(-c2nc3cc(NC(=O)C(C)C)ccc3o2)cc1 | -2 | -4 | x | 181* | 1
O=C(O)CC/C(=C\c1ccc(N2CCCC2)c([N+](=O)[O-])c1)c1nc2ccccc2s1 | 18 | 29 | 2 | -5 | -13
COc1cc(/C=N/NC(=O)c2cccc(N3CCCC3=O)c2)ccc1O | 40* | -15 | 5 | 0 | -7
CC(C(=O)OCC(=O)c1c(N)n(C)c(=O)n(C)c1=O)N1C(=O)c2ccccc2C1=O (stereo unspecified) | 12 | 2 | 14* | 1 | 6
Cc1ccc(/C=C/C(=O)N2CCC(Cc3ccccc3)CC2)cc1 | 8 | 51* | x | -1 | 2
Cc1onc(-c2c(F)cccc2Cl)c1C(=O)NC1CC1 | 14 | -3 | 3 | 3 | 5
COCC(=O)N1[C@@H]2c3ccc(C4=CCCCC4)c(=O)n3C[C@@H]2[C@@H](CO)[C@@H]1C(=O)N1CCCCC1 | x | x | -3 | x | x
CCCCC(=O)Nc1cccc(-c2cn3ccccc3n2)c1 | 4 | 3 | 0 | 33* | -6
O=C1c2ccc3c4c(ccc(c24)C(=O)N1c1cccc(O)c1)C(=O)N(c1cccc(O)c1)C3=O | 35* | -29 | 1 | 3 | -38
